Results filed as inconclusive are left out. Where a call stands in place of a potency, no number is given. Values without a mark were called inactive. Calls of active or inactive are those of the source. The call rests on the fitted dose curve; in most records, active means well fitted inhibition curve with a large enough effect; inconclusive means small, poorly fitted or top-dose-only effect; inactive means no such curve, though single readings can be large or run the other way.
Columns and labels:
[1] = system: Zika virus NS2B-NS3 protease (unlinked complex); assay: Primary screen GU Rhodamine qHTS for Zika virus inhibitors: Unlinked NS2B-NS3 protease assay (AID 1347159); conditions: Recombinant ZIKV NS2B-NS3 protease, Rhodamine110 substrate fluorescence; series mostly up to 107 µM; further: nearly all actives have a fitted effect of over 60% in size
Outline: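 Buffer 10 mM Tris-HCl pH 8.0, 0.01% Tween 20. Unlinked protease 25 nM; compound preincubation 15 min, RT, protected from light. Substrate Rhod110, 1.5 microM; ~15% conversion in 15 min.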

[2] = system: Zika virus NS2B-NS3 protease (linked construct); assay: Primary screen NINDS Rhodamine qHTS for Zika virus inhibitors (AID 1347160); conditions: purified NS2B-NS3 protease, Rhodamine110 substrate fluorescence; series mostly up to 57.1 µM; further: nearly all actives have a fitted effect of over 55% in size
Outline: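 Aprotinin served as in-plate control. Conditions: 25 nM linked NS2B-NS3, pH 8.0 Tris buffer, titrated compounds, 15 min preincubation and 15 min reaction with 1.5 microM Rhod110 substrate at room temperature.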

| Structure (SMILES) | Potency [1] | Potency [2] | activity change, negative = inhibition [1] | activity change, negative = inhibition [2] |
| --- | --- | --- | --- | --- |
| C=C1[C@H]2[C@H](O[C@@H]3O[C@H](COC(=O)/C=C/c4cc(OC)c(O)c(OC)c4)[C@@H](O)[C@H](O)[C@H]3O)OC=C(C(=O)O)[C@H]2C[C@@H]1O | inactive | inactive | – | – |
| CC(C)(OC1OC(CO)C(O)C(O)C1O)C1CCC(O)(CO)C2CC(O)C(C)(O)C2C1 (centres undefined) | inactive | inactive | – | – |
| C[C@@H]1O[C@@H](O[C@@H]2[C@@H](O)[C@@H](O)[C@H](O[C@@H]3[C@@H](O)[C@@H](O[C@]4(CO)O[C@H](CO)[C@@H](O)[C@@H]4OC(=O)/C=C/c4ccc(O)cc4)O[C@H](CO)[C@H]3OC(=O)/C=C/c3ccc(O)cc3)O[C@H]2C)[C@H](O)[C@H](O)[C@H]1O | inactive | inactive | – | – |
| c1ccc(C(OC2CCN(CCCc3nn[nH]n3)CC2)c2ccccc2)cc1 | inactive | inactive | – | – |
| CC(=O)N(O)CCCCCN1C(=O)CCC1=O | inactive | inactive | – | – |
| CCOc1cc2ncc(C#N)c(Nc3ccc(OCc4ccccn4)c(Cl)c3)c2cc1NC(=O)/C=C/CN(C)C | inactive | inactive | – | – |
| COc1cccc2c1CCC[C@H]2CN(C)CCc1ccc2ccoc2c1 | inactive | inactive | – | – |
| N#Cc1ccnc(N2C(=O)CC[C@H]2C(=O)N(c2cncc(F)c2)[C@H](C(=O)NC2CC(F)(F)C2)c2ccccc2Cl)c1 | inactive | inactive | – | – |
| Cc1cc(O)c(C(C)C)cc1O[C@@H]1O[C@H](CO)[C@@H](O)[C@H](O)[C@H]1O | inactive | inactive | – | – |
| COc1cc(/C=C/C(=O)O[C@H]2[C@H](O)[C@@H](CO)O[C@@]2(CO)O[C@H]2O[C@H](COC(=O)c3ccc(O)cc3)[C@@H](O)[C@H](O)[C@H]2O)cc(OC)c1OC | inactive | inactive | – | – |
| CC1(C(=O)O)CCCC2(C)C1CCC13CC(CCC21)C1(CO)OC31 (centres undefined) | inactive | inactive | – | – |
| Cn1c(=O)cc(N2CCCC(N)C2)n(Cc2ccccc2C#N)c1=O (centres undefined) | inactive | inactive | – | – |
| CCCCNC(=O)[C@@H]1Cc2ccccc2N1C(=O)[C@@H](N)CC | inactive | inactive | – | – |
| C[C@@H]1O[C@@H](O[C@H]2[C@H](OC(=O)C34CCC(C)(C)CC3C3=CCC5C6(C)CC(O)C(O[C@@H]7O[C@H](CO)[C@@H](O)[C@H](O)[C@H]7O)C(C)(C(=O)O)C6CCC5(C)C3(CO)CC4)O[C@H](C)[C@H](O)[C@@H]2O)[C@H](O)[C@H](O)[C@H]1O[C@@H]1OC[C@@H](O)[C@H](O)[C@H]1O (some centres undefined) | inactive | inactive | – | – |
| COC1=Cc2c(nc3n(c2=O)C(C)C(=O)NC3(O)C(C)C)OC=C1 (centres undefined) | inactive | inactive | – | – |
| CC(=O)O[C@H]1CC[C@@]2(CI)C(=CC[C@@H]3[C@@H]2CC[C@]2(C)[C@@H]([C@H](C)CCCC(C)C)CC[C@@H]32)C1 | – | – | 13.5% [at 19.1 µM] | 7.05% [at 10.7 µM] |
| CC(NCc1ccc(OCc2cccc(F)c2)cc1)C(N)=O (centres undefined) | inactive | inactive | – | – |
| C=C1CCC(OC(C)=O)C2(C)CC3(O)OC(=O)C(C)=C3CC12 (centres undefined) | inactive | inactive | – | – |
| OC[C@H]1O[C@@H](Oc2cc(O)cc(/C=C/c3ccc(O)cc3)c2)[C@H](O)[C@@H](O)[C@@H]1O | inactive | inactive | – | – |
| CCOc1nc2cccc(C(=O)O)c2n1Cc1ccc(-c2ccccc2-c2noc(=O)[nH]2)cc1 | inactive | inactive | – | – |
| CCC(CCO[C@@H]1O[C@H](CO[C@H]2OC[C@](O)(CO)[C@H]2O)[C@@H](O)[C@H](O)[C@H]1O)C(C)(C)O (some centres undefined) | inactive | inactive | – | – |
| COc1c(C)c(OCC=C(C)C)cc2c1C(=O)NC2=O | inactive | inactive | – | – |
| COc1cc(C)c(C(=O)O[C@H]2[C@@H](O)[C@H](n3ccc(=O)[nH]c3=O)O[C@@H]2CO)c(OC)c1 | inactive | inactive | – | – |
| COc1cc(C(C)=O)ccc1O[C@@H]1O[C@H](CO[C@@H]2O[C@@H](C)[C@H](O)[C@@H](O)[C@H]2O)[C@@H](O)[C@H](O)[C@H]1O | inactive | inactive | – | – |
| CC1(C)CC(=O)N(CCCCN2CCN(c3ncccn3)CC2)C(=O)C1 | inactive | inactive | – | – |
| CC1(C)CC[C@]2(C(=O)O[C@@H]3O[C@H](CO)[C@@H](O)[C@H](O)[C@H]3O)CC[C@]3(C)C(=CCC4[C@@]5(C)C[C@@H](O)[C@H](O)C(CO)(CO)C5CC[C@]43C)C2[C@@H]1O (some centres undefined) | inactive | inactive | – | – |
| C=C1CC2C3(C)C(OC(C)=O)CC(=O)OC(C)(C)C3C(O)C(OC(C)=O)C2(C)C2C(=O)OC(C)C(=O)C12C (centres undefined) | inactive | inactive | – | – |
